Records with an inconclusive call do not appear. Where a call stands in place of a potency, no number is given. A number with no mark means an inactive call. The source made the active and inactive calls. Calls follow the shape of the dose curve; as a rule, active = well fitted cell-killing curve with a large enough effect in the repeat runs; inconclusive = weak or mixed curves, or effect the other way; inactive = flat fitted curve, though single readings scatter.

The assay can be described thus: cAMP Responsive Elements (CRE) small molecule antagonists, cell-based qHTS assay: qHTS cell viability counter screen (AID 2060913). Also: nearly all actives have a fitted effect of over 40% in size. As to conditions: CRE-bla HEK293T viability, CellTiter-Glo luminescence, 5 h; series mostly up to 92.4 µM. Summed up: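 CRE-bla HEK293T cells were seeded in assay medium with 10% dialyzed FBS, incubated 18 hrs at 37 C, then exposed to compounds plus 0.25 uM final NKH477 for 3 hrs. Viability was read by CellTiter-Glo luminescence after 30 min, in the same wells.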
Consider `COc1cc(C=O)ccc1O`, for which the Potency result was “inactive”. Still for that read-out and setting: the result for `CCOC(=N)CC(=O)OCC` reads “inactive”. The same measure, in the same setting: next, `CC(CCl)OP(=O)(OC(C)CCl)OC(C)CCl` (centres undefined): “inactive”. For `OCCCCl`, the Potency result is “inactive”. `CCOC(=O)/C=C\C(=O)OCC`: the Potency result is “inactive”. The same measure, in the same setting: the result for `CCC(C)COC(C)=O` (centres undefined) reads “inactive”; that for `CC(C)OCCO`, “inactive”. Consider `CCNC(=O)[C@@H]1CCCN1C(=O)[C@H](CCCN=C(N)N)NC(=O)[C@H](CC(C)C)NC(=O)CNC(=O)[C@H](Cc1ccc(O)cc1)NC(=O)[C@H](CO)NC(=O)[C@H](Cc1c[nH]c2ccccc12)NC(=O)[C@H](Cc1cnc[nH]1)NC(=O)[C@@H]1CCC(=O)N1`, for which the Potency entry was “inactive”.

For the compound `Nc1ncnc2c1ncn2[C@@H]1O[C@H](CO)[C@@H](O)[C@H]1O`, the Potency entry is “inactive”. In the case of `BrC(Br)C(Br)Br`, the Potency result was “inactive”. Consider `CCCCN`, for which the Potency result was “inactive”. For the compound `CC(=O)OC(C)(C)C1CC=C(C)CC1` (centres undefined), the Potency entry was “inactive”.

In the case of `C1CCC(SSC2CCCCC2)CC1`, the Potency entry is “inactive”. For the compound `O=C(O)c1ccccc1S`, the Potency entry was “inactive”. `Clc1nnc(Cl)c2ccccc12`: the Potency result was “inactive”. On the same count and under the same terms, the result for `CC(C)(O)Cc1ccccc1` reads “inactive”; that for `Nc1ccc(F)cc1`, “inactive”. Still for that read-out and setting: next, `C[N+]1(C)CCC(OC(=O)C(O)(c2ccccc2)C2CCCC2)C1` (centres undefined): “inactive”. Take `CCN(CC)c1ccc2c(-c3ccccc3C(=O)O)c3ccc(=[N+](CC)CC)cc-3oc2c1`: the Potency result was “inactive”. Still for that read-out and setting: next, `O=C1O[C@H]([C@@H](O)CO)C(O)=C1O`: “inactive”.

Consider `C1COCCO1`, for which the Potency entry was “inactive”.

For `Cc1ccc(C(C)c2ccc(C)c(C)c2)cc1C`, the Potency result was “inactive”. In the case of `N[C@@H](CSSC[C@H](N)C(=O)O)C(=O)O`, the viability change, negative = cytotoxic is 0% [at 0.349 µM]. Turning to `Cc1ccccc1C`, the Potency entry was “inactive”. `CCN1CCCC1CN` (centres undefined): the Potency result is “inactive”.

With `NC(=O)c1ncn([C@@H]2O[C@H](CO)[C@@H](O)[C@H]2O)n1`, the Potency result is “inactive”. Still for that read-out and setting: next, `CC(C)CCCCCCOC(=O)c1ccc(C(=O)OCCCCCCC(C)C)c(C(=O)OCCCCCCC(C)C)c1`: “inactive”; `O=C1OC(=O)c2cc(Oc3ccc4c(c3)C(=O)OC4=O)ccc21`: “inactive”.

`CCn1c(=O)c2c(nc(/C=C/c3ccc(OC)c(OC)c3)n2C)n(CC)c1=O`: the Potency entry was “inactive”. In the case of `NC(=O)c1ccncc1`, the Potency entry is “inactive”. On the same count and under the same terms, the result for `C/C=C/C=C/CCCCCCCO` reads “inactive”. Same read-out and setting: next, `NC1=NCC2c3ccccc3Cc3ccccc3N12` (centres undefined): “inactive”; `Cc1ccc(S(N)(=O)=O)cc1`: “inactive”; `CC(=O)CC(=O)OC(C)(C)C`: “inactive”.

On to `CO[Si](CCCCl)(OC)OC`, for which the Potency result is “inactive”. Turning to `CC(C=O)Cc1ccc(C(C)(C)C)cc1` (centres undefined), the Potency entry was “inactive”. Same read-out and setting: next, `CC(=O)NC(Cc1ccccc1)C(=O)O` (centres undefined): “inactive”.

Consider `CCC(C)c1ccccc1` (centres undefined), for which the Potency result is “inactive”. Consider `Cc1cc(O)cc(C)c1Cl`, for which the Potency result was “inactive”.
